According to PubChem BioAssay (NCI):
This is part of a sample that, as a whole, favours compounds with a hit. Of some 83,000 tested, about 20% had one in any assay.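 Plates (96-well) were seeded with cells, treated with compound at one concentration, and incubated for 48 hours before percent growth was determined.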 Active and inactive are the calls of the source. How the source made its calls: active means growth percent below 10; inactive means the rest.

How the values were obtained:
Assay in all cases: NCI-60 one-dose screen, 48 h (100 = growth as untreated, 0 = no growth, -100 = all killed)
NCI-H23 lung = conditions: 10 µM unless noted
NCI-H322M lung = conditions: 10 µM unless noted
HOP-62 NSCLC = conditions: 10 µM unless noted
NCI-H522 lung = conditions: 10 µM unless noted
K-562 leukemia = conditions: 10 µM unless noted
MALME-3M melanoma = conditions: 10 µM unless noted
SF-295 CNS = conditions: 10 µM unless noted
U251 CNS = conditions: 10 µM unless noted
SK-MEL-2 melanoma = conditions: 10 µM unless noted
EKVX NSCLC = conditions: 10 µM unless noted
SN12C renal = conditions: 10 µM unless noted
ACHN renal = conditions: 10 µM unless noted
CCRF-CEM leukemia = conditions: 10 µM unless noted
RPMI-8226 leukemia = conditions: 10 µM unless noted
IGROV1 ovarian = conditions: 10 µM
HS 578T breast = conditions: 10 µM unless noted
A498 renal = conditions: 10 µM unless noted
NCI-H226 lung = conditions: 10 µM unless noted
COLO 205 colon = conditions: 10 µM

Measured: growth

CC(=O)O[C@@H]1C2=C(C)C3(CC3)[C@@](C)(O)C(=O)C2=C[C@@]1(C)CO
active: NCI-H23 lung -33.2% | NCI-H322M lung -5.44% | HOP-62 NSCLC -10.1% | NCI-H522 lung -36.6% | K-562 leukemia 1.92% | MALME-3M melanoma -69.7% | SF-295 CNS -3.92% | U251 CNS -2.05% | SK-MEL-2 melanoma -42.2% | ACHN renal -6.63% | RPMI-8226 leukemia -18.8% | IGROV1 ovarian 3.81% | HS 578T breast -9.28%
inactive: EKVX NSCLC 13.6% | SN12C renal 12.4% | CCRF-CEM leukemia 10.9%

Oc1ccc(Br)cc1CN1CCN(Cc2ccc(Cl)cc2)CC1
active: NCI-H522 lung -84.4% | K-562 leukemia -34.3%
inactive: NCI-H23 lung 91.1% | NCI-H322M lung 103% | HOP-62 NSCLC 57.6% | U251 CNS 48.9% | SK-MEL-2 melanoma 88.2% | ACHN renal 83.3% | A498 renal 105% | CCRF-CEM leukemia 26.7% | RPMI-8226 leukemia 16.7% | HS 578T breast 80.9%

O=C(O)C1(Br)CC12c1ccccc1-c1ccccc12 (centres undefined)
inactive: NCI-H23 lung 97.1% | NCI-H226 lung 98.9% | NCI-H522 lung 95.9% | COLO 205 colon 115% | K-562 leukemia 86.6% | MALME-3M melanoma 100% | SK-MEL-2 melanoma 110% | EKVX NSCLC 116% | SN12C renal 107% | ACHN renal 99% | IGROV1 ovarian 99.7% | HS 578T breast 110%

COc1ccc(NP2(=O)OCC(C)(N)CO2)cc1 (centres undefined)
inactive: NCI-H23 lung 92% | NCI-H226 lung 105% | NCI-H522 lung 92.5% | COLO 205 colon 109% | K-562 leukemia 88.9% | MALME-3M melanoma 97.3% | SK-MEL-2 melanoma 108% | EKVX NSCLC 120% | SN12C renal 105% | ACHN renal 96.6% | CCRF-CEM leukemia 88.9% | IGROV1 ovarian 102% | HS 578T breast 109%

COc1cc(CNCCc2ccc(Cl)cc2)cc(OC)c1O
inactive: NCI-H23 lung 67% | NCI-H322M lung 78.9% | HOP-62 NSCLC 83.3% | NCI-H522 lung 16.1% | COLO 205 colon 77.5% | K-562 leukemia 21.7% | U251 CNS 58.5% | SK-MEL-2 melanoma 27.8% | SN12C renal 75.5% | ACHN renal 75.6% | A498 renal 66.3% | CCRF-CEM leukemia 46.9% | RPMI-8226 leukemia 42.4% | HS 578T breast 62.6%

CC(=O)O[C@H]1C[C@H](O[C@H]2[C@@H](O)C[C@H](O[C@H]3[C@@H](O)C[C@H](O[C@H]4CC[C@@]5(C)C(CCC6C5C[C@@H](O)[C@]5(C)[C@@H](C7=CC(=O)OC7)CC[C@]65O)C4)O[C@@H]3C)O[C@@H]2C)O[C@H](C)[C@H]1O[C@@H]1O[C@H](CO)[C@@H](O)[C@H](O)[C@H]1O (some centres undefined)
active: NCI-H23 lung -64.1% | NCI-H226 lung -98.6% | COLO 205 colon -74.2% | MALME-3M melanoma -36% | SF-295 CNS -84% | U251 CNS -100% | EKVX NSCLC -98.3% | SN12C renal -38.9% | ACHN renal -59.1% | A498 renal -19.5% | CCRF-CEM leukemia -23.5% | RPMI-8226 leukemia -0.309% | IGROV1 ovarian 7.96% | HS 578T breast 2.41%

CC(C)(C)[Si](C)(C)OC1[C@@H](O[Si](C)(C)C(C)(C)C)[C@@H](CNC(=O)NC(=O)CF)O[C@H]1n1cnc2c(NC(=O)Nc3ccccc3)ncnc21 (some centres undefined)
inactive: NCI-H23 lung 64.7% | NCI-H322M lung 104% | HOP-62 NSCLC 87.1% | COLO 205 colon 84.4% | K-562 leukemia 37.7% | MALME-3M melanoma 101% | SF-295 CNS 79.5% | U251 CNS 56.6% | SN12C renal 44.3% | ACHN renal 71.8% | A498 renal 70.2% | RPMI-8226 leukemia 24.6% | IGROV1 ovarian 72.9% | HS 578T breast 29.5%
active: CCRF-CEM leukemia 4.8%

CC(C)OC(=S)[S-].[Au+].c1ccc([PH+](c2ccccc2)c2ccccc2)cc1
inactive: NCI-H23 lung 42.4% | NCI-H322M lung 99.4% | HOP-62 NSCLC 76% | SF-295 CNS 91.1% | U251 CNS 11.2% | SK-MEL-2 melanoma 33% | EKVX NSCLC 82.9% | SN12C renal 16.7% | CCRF-CEM leukemia 10.9% | HS 578T breast 15.6%
active: NCI-H522 lung -63.6% | K-562 leukemia 8.05% | MALME-3M melanoma 5.97% | ACHN renal 0.723% | RPMI-8226 leukemia 3.19% | IGROV1 ovarian 2.28%

COc1cc(NCCCCCN=C(N)N)c2ncccc2c1
inactive: NCI-H322M lung 61.4% | HOP-62 NSCLC 45.7% | COLO 205 colon 54.9% | K-562 leukemia 16.1% | MALME-3M melanoma 19.6% | SF-295 CNS 61.1% | SK-MEL-2 melanoma 43.3% | EKVX NSCLC 65.4% | ACHN renal 105% | A498 renal 89.6% | CCRF-CEM leukemia 39.8% | RPMI-8226 leukemia 58.2% | IGROV1 ovarian 23.6%
active: NCI-H23 lung 4.89% | NCI-H522 lung 9.47% | SN12C renal 7.58%

O=C(N/N=C/c1ccc([N+](=O)[O-])o1)c1cc([N+](=O)[O-])cc([N+](=O)[O-])c1O
inactive: NCI-H23 lung 94.1% | NCI-H226 lung 97.9% | COLO 205 colon 107% | MALME-3M melanoma 122% | SF-295 CNS 104% | U251 CNS 91.8% | EKVX NSCLC 108% | SN12C renal 96.1% | ACHN renal 90.6% | A498 renal 79.7% | CCRF-CEM leukemia 98.3% | RPMI-8226 leukemia 99.8% | IGROV1 ovarian 97% | HS 578T breast 104%

NC(=O)OCC(CO)(c1ccccc1)c1ccccc1
inactive: NCI-H226 lung 96.2% | HOP-62 NSCLC 94.9% | NCI-H522 lung 98.8% | COLO 205 colon 105% | K-562 leukemia 108% | MALME-3M melanoma 84.6% | SF-295 CNS 93.5% | ACHN renal 98.1% | A498 renal 81.7% | CCRF-CEM leukemia 94.4% | RPMI-8226 leukemia 98.4% | IGROV1 ovarian 103% | HS 578T breast 110%

n1nc(-c2nonc2-c2nn[nH]n2)n[nH]1
inactive: NCI-H23 lung 102% | HOP-62 NSCLC 112% | NCI-H522 lung 101% | COLO 205 colon 117% | K-562 leukemia 106% | MALME-3M melanoma 106% | SF-295 CNS 94.5% | U251 CNS 101% | SK-MEL-2 melanoma 115% | EKVX NSCLC 96.3% | SN12C renal 102% | ACHN renal 115% | A498 renal 81.9% | RPMI-8226 leukemia 96.5% | IGROV1 ovarian 118%

CC[C@@]1(C2O[C@@H](C3O[C@@](O)(CC)[C@H](C)C[C@@H]3C)C[C@@H]2C)CC[C@H]([C@]2(C)CCC3(C[C@H](O)[C@@H](C)[C@@H]([C@H](C)[C@@H](OC)[C@H](C)C(=O)O)O3)O2)O1 (some centres undefined)
inactive: NCI-H23 lung 16.5% | NCI-H322M lung 38.8% | EKVX NSCLC 26.1% | SN12C renal 31% | A498 renal 42.7% | IGROV1 ovarian 36.9%

O=C(CCc1ccco1)NC1CCN(CC2(c3ccc(Cl)cc3)CCC2)CC1
active: NCI-H23 lung -22.6% | NCI-H522 lung -22.2% | COLO 205 colon -30% | K-562 leukemia 3.19% | MALME-3M melanoma -17.9% | SF-295 CNS -46.5% | U251 CNS 7.34% | SK-MEL-2 melanoma -24.3% | SN12C renal 5.58% | A498 renal -15% | CCRF-CEM leukemia 6.1% | RPMI-8226 leukemia -5.13%
inactive: NCI-H322M lung 34.7% | HOP-62 NSCLC 39.3% | ACHN renal 13.8% | HS 578T breast 28.7%

COc1c(O)c2c3c(c1OC)-c1ccccc1CC3N(C)CC2 (centres undefined)
inactive: NCI-H23 lung 102% | NCI-H322M lung 96.1% | HOP-62 NSCLC 104% | NCI-H522 lung 88.6% | K-562 leukemia 92.3% | MALME-3M melanoma 105% | SF-295 CNS 99.9% | U251 CNS 99.1% | EKVX NSCLC 115% | ACHN renal 105% | A498 renal 116% | CCRF-CEM leukemia 98.7% | RPMI-8226 leukemia 102% | IGROV1 ovarian 96.8% | HS 578T breast 110%

CC12CCC(=O)C=C1C(O)CC1C2CCC2(C)C(O)CCC12 (centres undefined)
inactive: NCI-H23 lung 100% | NCI-H226 lung 94.7% | NCI-H522 lung 106% | COLO 205 colon 112% | K-562 leukemia 105% | MALME-3M melanoma 95.9% | SF-295 CNS 105% | U251 CNS 97.3% | EKVX NSCLC 107% | SN12C renal 105% | ACHN renal 117% | A498 renal 89.6% | RPMI-8226 leukemia 108% | HS 578T breast 104%

Clc1ccc(SSC(Cl)(Cl)Cl)cc1
inactive: NCI-H226 lung 110% | NCI-H322M lung 112% | HOP-62 NSCLC 106% | NCI-H522 lung 107% | COLO 205 colon 114% | K-562 leukemia 112% | MALME-3M melanoma 95.7% | SF-295 CNS 103% | SK-MEL-2 melanoma 123% | EKVX NSCLC 108% | SN12C renal 102% | ACHN renal 102% | A498 renal 111% | CCRF-CEM leukemia 109% | RPMI-8226 leukemia 119% | IGROV1 ovarian 107%

CC1([N+](=O)[O-])COP(=O)(Nc2ccc(F)cc2)OC1 (centres undefined)
inactive: NCI-H23 lung 96.4% | NCI-H226 lung 101% | NCI-H522 lung 89.4% | COLO 205 colon 107% | K-562 leukemia 103% | MALME-3M melanoma 110% | SF-295 CNS 106% | SK-MEL-2 melanoma 98% | EKVX NSCLC 115% | SN12C renal 111% | CCRF-CEM leukemia 96.3% | HS 578T breast 103%

NC(=O)C(Cl)Cl
active: CCRF-CEM leukemia -19.9%
inactive: NCI-H23 lung 108% | NCI-H322M lung 94.4% | HOP-62 NSCLC 102% | NCI-H522 lung 109% | COLO 205 colon 113% | K-562 leukemia 100% | MALME-3M melanoma 96.6% | SF-295 CNS 98.3% | ACHN renal 104% | A498 renal 106% | RPMI-8226 leukemia 105% | IGROV1 ovarian 102% | HS 578T breast 117%

CCC[CH2][Sn]([CH2]CCC)([CH2]CCC)[O]C(=O)c1ccc(Cl)cc1Cl
active: NCI-H23 lung -65.5% | HOP-62 NSCLC -82.2% | NCI-H522 lung -73.3% | COLO 205 colon -68.8% | K-562 leukemia -38.2% | MALME-3M melanoma -76.8% | SF-295 CNS -89.9% | U251 CNS -85.8% | EKVX NSCLC -65% | SN12C renal -83.9% | ACHN renal -100% | A498 renal -85.3% | RPMI-8226 leukemia -29.7% | IGROV1 ovarian -68.5% | HS 578T breast -38.3%

CC12CC[C@H](O)C=C1/C(=N/O)CC1C2CCC2(C)C1CC[C@@H]2O (some centres undefined)
inactive: NCI-H23 lung 103% | NCI-H226 lung 97.1% | HOP-62 NSCLC 96.4% | NCI-H522 lung 90.1% | MALME-3M melanoma 80.3% | U251 CNS 105% | SK-MEL-2 melanoma 99.2% | EKVX NSCLC 89.6% | SN12C renal 104% | ACHN renal 95.5% | IGROV1 ovarian 94.4%
